# Activity calls are given as the source filed them. How the source made its calls: active means hit-call score of the fitted dose curve at least 0.9, where 1 is the maximum; inactive means score below 0.9.
# Molecular target: human PKD2 (PRKD2) CAMK Kinase, PRKD2 (gene 25865) (UniProt Q9BZL6)
# Test: ERF_KP_ENZ_hPKD2: Eurofins (ERF) Enzymatic Radiometric [10 uM ATP] KinaseProfiler LeadHunter Assay for human PKD2 (PRKD2) CAMK Kinase
# Description: ERF_KP_ENZ_hPKD2 is a biochemical, single-readout assay that uses extracted gene-proteins in a cell-free assay. Measurements were taken 0.66 hour after chemical dosing in a 96-well plate. See PKD2 Human Protein Ser/Thr Kinase Enzymatic Radiometric Assay [10 uM ATP], KinaseProfiler.ERF_KP_ENZ_hPKD2 is an assay component calculated from the ERF_KP_ENZ_hPKD2 assay. It is designed to measure enzyme activity using a type of enzyme reporter as detected by scintillation counting with radiometry technology.Data from the assay component ERF_KP_ENZ_hPKD2 was analyzed at the assay endpoint, ERF_KP_ENZ_hPKD2, in the positive analysis fitting direction relative to DMSO as the negative control and baseline of activity. Using a type of enzyme reporter, loss-of-signal activity can be used to understand changes in enzymatic activity as they relate to gene PRKD2. To generalize the intended target to other relatable targets, this assay endpoint is annotated to the kinase intended target family, where the subfamily is serine/threonine kinase.
# PKD2 (h) is incubated with 20 mM HEPES pH 7.4, 0.03% Triton X-100, 30 uM […], 10 mM MgAcetate and [gamma-33P]-ATP (specific activity and concentration as required). The reaction is initiated by the addition of the Mg/ATP mix. After incubation for 40 minutes at room temperature, the reaction is stopped by the addition of phosphoric acid to a concentration of 0.5%. […]
# human PKD2 (PRKD2) CAMK Kinase, PRKD2 (gene 25865), sequence (Q9BZL6 whole entry, looked up): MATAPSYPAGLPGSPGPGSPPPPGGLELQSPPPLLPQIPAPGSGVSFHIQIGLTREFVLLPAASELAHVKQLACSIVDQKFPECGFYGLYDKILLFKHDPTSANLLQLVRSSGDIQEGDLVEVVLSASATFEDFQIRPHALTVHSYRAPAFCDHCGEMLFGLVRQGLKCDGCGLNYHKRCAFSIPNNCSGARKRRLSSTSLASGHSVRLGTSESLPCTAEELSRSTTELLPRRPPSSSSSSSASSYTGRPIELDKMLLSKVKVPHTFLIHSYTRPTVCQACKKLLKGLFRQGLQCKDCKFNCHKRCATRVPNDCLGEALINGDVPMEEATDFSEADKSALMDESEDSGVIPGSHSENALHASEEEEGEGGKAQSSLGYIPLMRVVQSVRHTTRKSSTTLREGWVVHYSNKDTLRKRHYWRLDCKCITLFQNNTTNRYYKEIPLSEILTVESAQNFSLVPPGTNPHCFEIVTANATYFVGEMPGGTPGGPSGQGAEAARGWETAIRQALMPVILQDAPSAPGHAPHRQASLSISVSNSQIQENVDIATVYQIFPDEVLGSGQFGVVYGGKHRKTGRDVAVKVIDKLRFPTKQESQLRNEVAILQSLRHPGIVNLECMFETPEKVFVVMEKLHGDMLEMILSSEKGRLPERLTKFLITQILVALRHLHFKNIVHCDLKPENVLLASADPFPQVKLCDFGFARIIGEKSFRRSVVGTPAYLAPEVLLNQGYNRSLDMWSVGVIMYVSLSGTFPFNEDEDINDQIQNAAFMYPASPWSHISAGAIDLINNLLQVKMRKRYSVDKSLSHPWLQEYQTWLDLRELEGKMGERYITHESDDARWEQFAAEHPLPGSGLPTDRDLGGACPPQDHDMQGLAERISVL
row,Structure (SMILES),AC50
1,O=C(/C=C/c1ccc(O)cc1)CC(=O)/C=C/c1ccc(O)cc1,0.3 nM (active)
